“And” between values parts separate entries of the source, which are not always exact repeats. Identical values can stand only once. Inconclusive results are not listed. Some compounds were tested as several samples or in several runs, with calls that do not always agree. The source made the active and inactive calls. Unless noted, the call rests on the fitted dose curve; in most records, active means well fitted curve in either direction with a large enough effect (not every such curve was filed as active); inconclusive means small, poorly fitted or top-dose-only effect, or another doubt; inactive means flat fitted curve, though single readings scatter.
Columns and labels:
[1] = AP1 Signaling Pathway (AID 357);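 further: ME-180 reporter cells stimulated with EGF at its EC50 level; on the % scale 0 is the no-effect control and ±100 the full control effect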
Summary of the method: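 Cells are seeded overnight, exposed to compound titrations and an EC50 level of EGF for 5 hours at 37 °C, then loaded with CCF4 dye for 2.5 hours. Beta-lactamase activity under the AP-1 element is read as a blue/green ratio.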

[2] = NFAT Signaling Pathway (AID 444); conditions: Jurkat NFAT-bla M1, carbachol, beta-lactamase ratio, 5 h;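 further: carbachol stimulus at about its EC50 of 1 µM final; on the % scale 0 is the no-effect control and ±100 the full control effect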
Summary of the method: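 Jurkat cells carrying an NFAT-driven β-lactamase reporter and co-transfected muscarinic M1 receptor were treated with compound plus carbachol (1 uM final, an EC50 level) for 5 h at 37 °C. CCF4 loading followed for 1 h at RT; 460/530 nm ratio gave %activity.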

[3] = target: Glucocorticoid receptor (Homo sapiens) (UniProt P04150); assay: GR-GFP Redistribution (AID 450;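 active means compounds whose dose series gives a full or clear partial fitted curve of increased nuclear translocation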; further: potency means the concentration at half of the fitted maximal effect); conditions: U2OS GR-GFP nuclear translocation, laser cytometry, 2 h
[4] = target: Glucocorticoid receptor (Homo sapiens) (UniProt P04150); assay: GR-EFC Redistribution (AID 451; calls by dose curve; further: potency means the concentration at half of the fitted maximal effect); conditions: CHO-K1 GR-EFC translocation, beta-gal luminescence, 2 h
Summary of the method: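 CHO-K1 cells stably expressing nuclear-localized β-gal enzyme acceptor and GR fused C-terminally to the enzyme donor fragment; ligand-driven nuclear translocation restores β-gal by complementation. Compounds titrated up to 46 uM final, 2 h at 37 °C; luminescence read.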

[5] = target: Mitogen-activated protein kinase 10 (Mus musculus) (UniProt Q61831); assay: JNK3 AlphaScreen Assay (AID 530);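 further: kinase came from lysate of stimulated human HepG2 cells; signal reports phosphorylation of biotinylated GST-cJun 1-79 at Ser73 with 10 µM ATP; on the % scale 0 is the no-effect control and ±100 the full control effect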
Summary of the method: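 Inhibitors reduce antibody binding to phosphorylated biotin-cJun, lowering AlphaScreen luminescence. Lysates from HepG2 cells pre-activated by IL-1beta plus TNF-alpha supplied JNK3; compounds were titrated.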

[6] = target: 3',5'-cyclic-AMP phosphodiesterase 4B (Homo sapiens) (UniProt Q07343); assay: qHTS Assay for Inhibitors of PDE-IV (AID 607; active means well fitted activation curve with a large enough effect in the main read-out, with a control signal flat, not every such curve was filed as active; further: % of control where 0% means no effect)
Summary of the method: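 The readout is membrane depolarisation from a cAMP-sensing CNG channel, detected with a potential dye at ex 535/em 590. Cells were HEK293-derived (endogenous PDE-IV) at 1000 cells/well, titrated up to 22.9 uM final.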

[7] = target: Cytochrome P450 1A2 (Homo sapiens) (UniProt P05177); assay: p450-cyp1a2 (AID 410; calls by dose curve; further: potency means the concentration at half of the fitted maximal effect;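 on activity change, negative = inhibition: -100% = full effect of reference inhibitor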)
Summary of the method: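 Luminescent readout of luciferin formed from Luciferin-ME by human CYP1A2; data normalized against complete inhibition by 57 uM furafylline. Enzyme 20nM, substrate 100uM at Km, 100mM KPO4 buffer, 60 min reaction at room temperature.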

[8] = target: Lysosomal acid glucosylceramidase (Homo sapiens) (UniProt P04062); assay: Glucocerebrosidase-p2 (AID 348; in the data active means potency below about 10 µM; further: potency means the concentration at half of the fitted maximal effect); conditions: purified GBA, blue fluorogenic substrate, 40 min
Summary of the method: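 Compounds titrated from 0.6 nM upwards against 0.2 nM enzyme in pH 5.9 citric acid/KH2PO4, taurocholate, tween-20; blue fluorogenic substrate 80 uM, 40 min room temperature, stopped and read Ex 365/Em 440 for AC50.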

[9] = Cell Viability - BJ (AID 421; calls by dose curve;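 further: potency means the concentration at half of the fitted maximal effect; cells exposed to compound for 40 hours at 37 °C before readout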); conditions: BJ fibroblast viability, qHTS
Summary of the method: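 Cytotoxicity in human BJ foreskin fibroblasts is scored as loss of cellular ATP after a 40-hour exposure, measured by luciferase luminescence. Controls are DMSO and 100 uM tamoxifen.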

[10] = Cell Viability - Jurkat (AID 426;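 active means dose-dependent loss of cell ATP signal giving a full or clear fitted curve, ranked by lower potency value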; further: potency means the concentration at half of the fitted maximal effect); conditions: qHTS
Summary of the method: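 qHTS, 1536-well; Jurkat E6-1, 5000 cells/well, complete medium; cpd 40 hr, 37 °C; CellTiter-Glo 20 min RT; luminescence. AC50 by Hill fit.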

[11] = Cell Viability - HepG2 (AID 433; calls by dose curve;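 further: potency means the concentration at half of the fitted maximal effect; potency for ATP loss meaning cytotoxicity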); conditions: qHTS
Summary of the method: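 ATP luminescence (CellTiter-Glo) after 40 h compound exposure, 37 °C, HepG2, 1500 cells/well, complete medium. Normalized: DMSO = basal, 100 uM tamoxifen = 100% inhibition. AC50 via standard Hill equation.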

[12] = Cell Viability - MRC5 (AID 434; calls by dose curve;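 further: potency means the concentration at half of the fitted maximal effect; potency reflects cytotoxicity seen as loss of intracellular ATP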); conditions: MRC5 lung fibroblast viability, qHTS
Summary of the method: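 MRC5 normal human lung fibroblasts (1500/well) were treated with compounds for 40 hr at 37 °C in complete medium, and viable cells were measured as intracellular ATP by CellTiter-Glo luminescence. AC50 came from Hill fits, normalized to DMSO and 100 uM tamoxifen.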

[13] = Cell Viability - SK-N-SH (AID 435; calls by dose curve; further: potency means the concentration at half of the fitted maximal effect); conditions: SK-N-SH neuroblastoma cell viability qHTS
Summary of the method: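 CellTiter-Glo ATP luminescence, 20 min RT read; cells pre-plated 5 hr, compound 40 hr at 37 °C, 1500 cells/well, complete medium. Normalized DMSO = 0, 100 uM tamoxifen = 100% inhibition; Hill-fit AC50.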

[14] = Cell Viability - N2a (AID 540; active means well fitted curve in the direction sought with a large enough effect; an effect the other way counts as inactive or inconclusive;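 further: plate controls were DMSO alone for no effect and tamoxifen control for full effect; nearly all actives have a fitted effect of over 45% in size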); conditions: N2a mouse neuroblastoma cell viability; at 92.2 µM (top of the series)
Summary of the method: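 Luminescent ATP signal (CellTiter-Glo, 20 min at room temperature) served as the viability read-out after N2a cells were treated with compounds for 40 hours at 37 °C. Concentration-response data were fitted to the Hill equation for AC50.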

[15] = Cell Viability - NIH 3T3 (AID 541; active means well fitted curve in the direction sought with a large enough effect; an effect the other way counts as inactive or inconclusive;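 further: plate controls were DMSO alone for no effect and tamoxifen positive control for full effect; nearly all actives have a fitted effect of over 25% in size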)
Summary of the method: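 Luminescent ATP signal (CellTiter-Glo) served as the viability read-out after NIH 3T3 cells were exposed to compounds over a concentration range for 40 hr at 37 °C. Hill-equation modelling of concentration-response data gave AC50.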

[16] = Cell Viability - HUV-EC-C (AID 542; active means well fitted curve in the direction sought with a large enough effect; an effect the other way counts as inactive or inconclusive; further: on the % scale 0 is the no-effect control and ±100 the full control effect; nearly all actives have a fitted effect of over 35% in size)
Summary of the method: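 qHTS cytotoxicity: HUV-EC-C, 1000 cells/well, 5 hr settle, compound 40 hr 37 °C, CellTiter-Glo, luminescence. AC50 via Hill equation.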

[17] = Cell Viability - H-4-II-E (AID 543; active means well fitted curve in the direction sought with a large enough effect; an effect the other way counts as inactive or inconclusive; further: on the % scale 0 is the no-effect control and ±100 the full control effect; nearly all actives have a fitted effect of over 35% in size)
Summary of the method: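 Luminescent ATP signal (CellTiter-Glo) served as the viability read-out, with cytotoxicity seen as a concentration-dependent ATP drop. Cells were treated for 40 hours in complete medium. AC50 values derive from Hill-equation modelling.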

[18] = Cell Viability - SH-SY5Y (AID 544; active means well fitted curve in the direction sought with a large enough effect; an effect the other way counts as inactive or inconclusive;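 further: 0% = DMSO alone and -100% = 100 µM tamoxifen; nearly all actives have a fitted effect of over 55% in size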); conditions: SH-SY5Y neuroblastoma cell viability; at 92.2 µM (top of the series)
Summary of the method: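 Luminescent ATP read-out (CellTiter-Glo) measures loss of viable SH-SY5Y neuroblastoma cells after 40 hr compound exposure at 37 °C. AC50 values derive from standard Hill modelling of qHTS concentration-response data.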

[19] = Cell Viability - Renal Proximal Tubule (AID 545; active means well fitted curve in the direction sought with a large enough effect; an effect the other way counts as inactive or inconclusive;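 further: 0% = DMSO only and -100% = 100 µM tamoxifen; nearly all actives have a fitted effect of over 40% in size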)
Summary of the method: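 Rat kidney proximal tubule cells, freshly isolated; 1000 cells/well, 5 hr settle, compound 40 hr 37 °C. CellTiter-Glo 20 min RT, luminescence read. AC50 by standard Hill fit.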

[20] = Cell Viability - Mesenchymal (AID 546; active means well fitted curve in the direction sought with a large enough effect; an effect the other way counts as inactive or inconclusive;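 further: cells exposed to compound for 40 hours before reading; 0% = DMSO only and -100% = 100 µM tamoxifen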); conditions: mesenchymal cells viability, qHTS; at 91.7 µM (top of the series)
Summary of the method: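 Normal human renal glomerulus-derived kidney mesenchymal cells, 1000 per well in complete medium, were treated with compounds for 40 hr at 37 °C. Viability was read as intracellular ATP by CellTiter-Glo luminescence; AC50 values came from Hill-equation fits of qHTS concentration-response data.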

Sequence of Cytochrome P450 1A2 (Homo sapiens) (P05177 whole entry, looked up): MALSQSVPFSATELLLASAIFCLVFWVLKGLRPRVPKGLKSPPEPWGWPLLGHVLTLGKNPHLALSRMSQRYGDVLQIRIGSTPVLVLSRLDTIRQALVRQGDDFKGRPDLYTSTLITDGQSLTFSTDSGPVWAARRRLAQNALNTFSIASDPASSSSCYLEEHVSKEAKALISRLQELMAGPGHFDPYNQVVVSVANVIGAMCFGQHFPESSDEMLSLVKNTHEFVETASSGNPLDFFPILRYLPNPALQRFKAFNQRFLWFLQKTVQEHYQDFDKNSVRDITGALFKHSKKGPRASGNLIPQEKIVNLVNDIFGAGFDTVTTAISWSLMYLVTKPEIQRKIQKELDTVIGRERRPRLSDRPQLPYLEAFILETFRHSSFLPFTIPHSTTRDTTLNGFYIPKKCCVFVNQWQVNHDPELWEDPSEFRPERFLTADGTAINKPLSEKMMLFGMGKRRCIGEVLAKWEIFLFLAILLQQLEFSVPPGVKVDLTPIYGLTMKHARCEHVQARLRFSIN
Sequence of 3',5'-cyclic-AMP phosphodiesterase 4B (Homo sapiens) (Q07343 whole entry, looked up): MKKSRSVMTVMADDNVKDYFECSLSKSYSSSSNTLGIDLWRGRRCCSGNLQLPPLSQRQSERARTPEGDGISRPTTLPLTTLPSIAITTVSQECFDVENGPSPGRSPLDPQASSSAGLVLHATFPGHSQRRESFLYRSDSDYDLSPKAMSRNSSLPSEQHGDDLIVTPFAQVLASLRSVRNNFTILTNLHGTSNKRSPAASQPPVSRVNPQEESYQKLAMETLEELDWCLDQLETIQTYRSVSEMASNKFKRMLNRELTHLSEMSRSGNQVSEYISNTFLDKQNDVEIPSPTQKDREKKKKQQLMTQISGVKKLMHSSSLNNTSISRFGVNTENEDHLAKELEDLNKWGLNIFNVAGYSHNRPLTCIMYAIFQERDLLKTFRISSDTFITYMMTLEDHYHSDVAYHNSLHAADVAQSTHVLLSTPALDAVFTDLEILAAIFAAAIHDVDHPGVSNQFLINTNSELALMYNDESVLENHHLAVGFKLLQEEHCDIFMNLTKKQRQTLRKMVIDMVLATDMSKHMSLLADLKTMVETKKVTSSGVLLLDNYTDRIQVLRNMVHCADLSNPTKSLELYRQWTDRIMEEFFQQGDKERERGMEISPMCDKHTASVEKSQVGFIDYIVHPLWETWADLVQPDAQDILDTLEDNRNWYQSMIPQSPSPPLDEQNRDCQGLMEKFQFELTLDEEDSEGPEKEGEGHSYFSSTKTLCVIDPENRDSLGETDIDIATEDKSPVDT
Sequence of Glucocorticoid receptor (Homo sapiens) (P04150 whole entry, looked up, the tested form may be a part): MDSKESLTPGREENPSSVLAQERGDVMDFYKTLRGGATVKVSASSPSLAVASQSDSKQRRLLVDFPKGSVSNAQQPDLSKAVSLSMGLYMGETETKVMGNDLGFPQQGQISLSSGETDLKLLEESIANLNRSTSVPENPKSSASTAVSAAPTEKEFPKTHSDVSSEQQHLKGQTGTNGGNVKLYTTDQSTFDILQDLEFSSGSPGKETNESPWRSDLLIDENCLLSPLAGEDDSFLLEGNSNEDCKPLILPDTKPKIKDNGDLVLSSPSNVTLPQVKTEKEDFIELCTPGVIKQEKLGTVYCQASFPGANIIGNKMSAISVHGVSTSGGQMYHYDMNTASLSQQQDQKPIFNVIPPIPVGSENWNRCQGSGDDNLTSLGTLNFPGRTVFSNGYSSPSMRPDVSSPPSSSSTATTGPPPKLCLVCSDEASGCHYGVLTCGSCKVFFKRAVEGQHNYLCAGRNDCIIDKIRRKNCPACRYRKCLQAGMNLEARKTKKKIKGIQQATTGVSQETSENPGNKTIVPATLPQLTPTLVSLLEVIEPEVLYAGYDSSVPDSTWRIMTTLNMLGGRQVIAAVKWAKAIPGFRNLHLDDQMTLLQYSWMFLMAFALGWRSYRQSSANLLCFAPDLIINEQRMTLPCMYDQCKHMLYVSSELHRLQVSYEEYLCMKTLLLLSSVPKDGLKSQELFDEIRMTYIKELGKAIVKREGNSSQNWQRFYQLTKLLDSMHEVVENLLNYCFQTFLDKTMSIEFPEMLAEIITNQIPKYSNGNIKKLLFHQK
Sequence of Lysosomal acid glucosylceramidase (Homo sapiens) (P04062 whole entry, looked up): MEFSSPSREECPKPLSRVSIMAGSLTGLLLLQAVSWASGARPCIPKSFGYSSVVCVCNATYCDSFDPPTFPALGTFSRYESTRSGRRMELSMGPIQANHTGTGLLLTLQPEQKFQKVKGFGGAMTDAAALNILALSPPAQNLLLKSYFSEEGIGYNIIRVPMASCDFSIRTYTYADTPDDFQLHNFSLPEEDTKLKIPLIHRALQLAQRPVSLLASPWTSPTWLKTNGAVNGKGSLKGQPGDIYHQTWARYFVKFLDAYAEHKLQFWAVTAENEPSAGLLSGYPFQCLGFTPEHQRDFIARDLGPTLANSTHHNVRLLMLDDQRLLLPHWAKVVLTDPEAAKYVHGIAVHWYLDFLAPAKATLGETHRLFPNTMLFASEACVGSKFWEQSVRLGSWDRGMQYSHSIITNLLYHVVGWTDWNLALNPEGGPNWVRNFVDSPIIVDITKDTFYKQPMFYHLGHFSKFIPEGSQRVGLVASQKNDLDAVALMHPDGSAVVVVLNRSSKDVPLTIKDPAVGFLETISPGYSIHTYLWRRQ

CC[N+](C)(C)Cc1ccccc1Br
inactive: outcome [1] | activity change, negative = inhibition ([2]; at 17.2 µM (top of the series)) -8.6% | activity change, negative = inhibition ([2]; at 38 µM (top of the series)) -11% | Potency [3] > 46 µM and > 20.6 µM | Potency [4] > 46 µM and > 20.6 µM | outcome [5] | outcome [6]

C[C@]12C=CC(=O)C=C1CC[C@@H]1[C@@H]2[C@@H](O)C[C@@]2(C)[C@H]1CC[C@]2(O)C(=O)COC(=O)CCC(=O)O
inactive: outcome [1] | activity change, negative = inhibition ([2]; at 17.2 µM (top of the series)) 20.1%
active: Potency [3] 0.0285 µM

CN=C(NC#N)Nc1ccc(C2=NNC(=O)C[C@@H]2C)cc1
inactive and 39.8 µM (active): Potency [7]
inactive: outcome [1] | activity change, negative = inhibition ([2]; at 38 µM (top of the series)) -1.21% | outcome [5] | outcome [6]

O=C(O)CCC(=O)C(=O)O
inactive: Potency [8] > 11.4 µM | outcome [1] | activity change, negative = inhibition [7] -11.7% [at 11.4 µM] | Potency [9] > 92 µM | Potency [10] > 92 µM | Potency [11] > 92 µM | Potency [12] > 92 µM | Potency [13] > 92 µM | activity change, negative = inhibition ([2]; at 7.69 µM (top of the series)) 15.2% | Potency [3] > 46 µM | Potency [4] > 9.22 µM | outcome [5] | activity change, negative = cytotoxicity [14] 6.48% | outcome [15] | Potency [16] | Potency [17] | viability change, negative = cytotoxic [18] 4.65% | outcome [19] | activity change, negative = cytotoxicity [20] 6.49% | outcome [6]

Cc1c(C)c2c(c(C)c1O)CC[C@@](C)(CCC[C@@H](C)CCC[C@@H](C)CCCC(C)C)O2
inactive: outcome [1] | Potency [7] | activity change, negative = inhibition ([2]; at 17.2 µM (top of the series)) -1.66% | Potency [3] > 20.6 µM | Potency [4] > 20.6 µM | outcome [6]

CCCC(=O)O[C@]1(C(=O)COC(C)=O)CC[C@H]2[C@@H]3C[C@H](F)C4=CC(=O)C=C[C@]4(C)[C@@]3(F)[C@@H](O)C[C@@]21C
active: Potency [3] 0.00371 µM
inactive: outcome [1] | activity change, negative = inhibition ([2]; at 17.2 µM (top of the series)) -29.7%

CC1(C)S[C@@H]2[C@H](NC(=O)[C@@H](NC(=O)N3CCNC3=O)c3ccccc3)C(=O)N2[C@H]1C(=O)O
inactive: outcome [1] | Potency [7] | activity change, negative = inhibition ([2]; at 17.2 µM (top of the series)) -13.7% | Potency [3] > 20.6 µM | Potency [4] > 20.6 µM | outcome [5] | outcome [6]

Cc1cc(C(=O)NNCc2ccccc2)no1
inactive: outcome [1] | activity change, negative = inhibition ([2]; at 17.2 µM (top of the series)) 11.8% | Potency [3] > 20.6 µM | Potency [4] > 20.6 µM | outcome [5] | outcome [6]
active: Potency [7] 12.6 µM

— PubChem BioAssay (NCATS)
